The values below come from ChEMBL document CHEMBL1961873, “Compounds: GSK PKIS; Assays: Nanosyn kinase panel” (2012).

“And” between values parts separate entries of the source, which are not always exact repeats. Equal values may be shown once.

By inhibition is commonly meant the change of the read-out against control, counted positive when it falls.

Sequence of G protein-coupled receptor kinase 6 (Homo sapiens) (P43250 whole entry, looked up): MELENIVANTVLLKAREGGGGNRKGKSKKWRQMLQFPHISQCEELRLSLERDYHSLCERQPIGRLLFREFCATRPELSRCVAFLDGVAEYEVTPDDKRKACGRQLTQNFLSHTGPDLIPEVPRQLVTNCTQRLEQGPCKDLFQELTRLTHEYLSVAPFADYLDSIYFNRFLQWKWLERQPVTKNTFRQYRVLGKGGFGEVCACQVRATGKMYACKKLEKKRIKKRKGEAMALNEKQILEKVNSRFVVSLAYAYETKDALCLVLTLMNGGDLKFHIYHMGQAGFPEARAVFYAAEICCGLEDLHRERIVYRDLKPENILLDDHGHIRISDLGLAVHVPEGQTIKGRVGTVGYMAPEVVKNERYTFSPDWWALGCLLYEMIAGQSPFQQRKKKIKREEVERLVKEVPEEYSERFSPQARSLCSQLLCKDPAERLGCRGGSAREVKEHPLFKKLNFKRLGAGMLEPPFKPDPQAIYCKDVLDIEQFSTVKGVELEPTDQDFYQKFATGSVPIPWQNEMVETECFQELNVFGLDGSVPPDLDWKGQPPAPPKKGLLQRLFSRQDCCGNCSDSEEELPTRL

In the first assay the target is RAC-gamma serine/threonine-protein kinase (Homo sapiens) (UniProt Q9Y243). The note with it: at 0.1 µM.
Sequence of RAC-gamma serine/threonine-protein kinase (Homo sapiens) (Q9Y243 whole entry): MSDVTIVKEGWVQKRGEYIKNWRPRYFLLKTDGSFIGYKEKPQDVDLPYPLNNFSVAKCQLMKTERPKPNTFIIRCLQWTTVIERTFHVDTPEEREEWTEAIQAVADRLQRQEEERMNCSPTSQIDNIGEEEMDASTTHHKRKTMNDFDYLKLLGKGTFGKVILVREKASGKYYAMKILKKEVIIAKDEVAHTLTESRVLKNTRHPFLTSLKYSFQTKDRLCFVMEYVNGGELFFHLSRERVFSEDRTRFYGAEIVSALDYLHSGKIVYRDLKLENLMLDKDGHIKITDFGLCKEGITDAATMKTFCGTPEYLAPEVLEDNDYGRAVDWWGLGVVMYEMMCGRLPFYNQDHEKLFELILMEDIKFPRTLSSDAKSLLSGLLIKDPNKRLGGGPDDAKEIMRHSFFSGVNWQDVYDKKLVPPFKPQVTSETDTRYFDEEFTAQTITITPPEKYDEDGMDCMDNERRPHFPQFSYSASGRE
In the case of `CS(=O)(=O)CCNCc1ccoc1-c1ccc2ncnc(Nc3ccc(OCc4ccccc4)cc3)c2c1`, the inhibition is -0.09%.

For the molecule `CCN1CCC(C(=O)Nc2n[nH]c3nnc(-c4cccc(F)c4F)cc23)CC1`, the inhibition is -1.17%.

Turning to `COc1ccc(-c2nn3ncccc3c2-c2ccnc(Nc3ccc(F)c(F)c3)n2)cc1`, the inhibition was 1.4%.

For `CCS(=O)(=O)c1ccc(OC)c(Nc2ncc(-c3cccc(C(C)=O)c3)o2)c1`, the inhibition is 1.01%.

On to `c1cnn2ncc(-c3ccnc(NCCCN4CCOCC4)n3)c2c1`, for which the inhibition amounted to 1.38%.

Consider `CN(C)CCNC(=O)Nc1ccc(N(C)c2ccnc(Nc3ccc(CS(C)(=O)=O)cc3)n2)cc1`, for which the inhibition turned out to be 1.47%.

On to `CCn1c(-c2nonc2N)nc2cncc(C(=O)NCCNC)c21`, for which the inhibition is 4.31%.

Consider `COc1cc(N2CCN(C(C)C)CC2)ccc1Nc1nc(Nc2cccc(F)c2C(=O)O)c2cc[nH]c2n1`, for which the inhibition is 0.73%.

Regarding `COC(=O)Nc1nc2cc(Oc3ccc(NC(=O)Nc4ccccc4)cc3)ccc2[nH]1`, the inhibition worked out at 2.24%.

`NC(=O)c1ccc2c(-c3ccnc(NCCCO)n3)c(-c3ccc(F)cc3)nn2c1`: the inhibition amounted to 1.04%.

For the molecule `CS(=O)(=O)Nc1ccc(-c2ccc3c(NC(=O)C4CC4)n[nH]c3c2)cc1`, the inhibition was found to be 3.61%.

For `COC(=O)Nc1nc2ccc(Oc3ccc(NC(=O)Nc4cc(C(F)(F)F)ccc4F)cc3)cc2s1`, the inhibition worked out at 1.34%.

As to `COc1ccccc1-c1cc(/C=C2\C(=O)Nc3ncc(Br)cc32)cc(Br)c1O`, the inhibition is 1.93%.

Regarding `Cc1nnc(-c2cccc(-c3ccc(C(=O)NCC4CC4)cc3)c2)o1`, the inhibition came out at 1.35%.

The target is the same in the next assay. The note with it: at 1 µM.
In the case of `Nc1nonc1-c1nc2cnccc2n1C1CC1`, the inhibition was 6.38% and 2.16%.

For the molecule `NS(=O)(=O)c1cccc(N/C=C2\C(=O)Nc3ccccc32)c1`, the inhibition was 0.33%.

For `CC1=C(C(=O)Nc2ccc3[nH]ncc3c2)C(c2ccc(F)cc2)N=C(c2ccc(C(F)(F)F)nc2)N1` (stereo unspecified), the inhibition worked out at 1.68%.

Consider `CNC(=O)c1cncc(/C=C/c2ccccc2C)c1`, for which the inhibition came out at 1.52%.

`CN1CCC(C(=O)Nc2n[nH]c3nc(-c4ccc(O)cc4)c(Br)cc23)CC1`: the inhibition was -0.95% and 3.11%.

As to `Cc1cc(O)cc(C)c1/C=C/c1cncc(C(N)=O)c1`, the inhibition worked out at 1.18%.

In the case of `CS(=O)(=O)Nc1ccc(-c2cc(-c3ccccc3)cc(C(N)=O)c2N)cc1`, the inhibition is 2.53%.

Take `CS(=O)(=O)CCNCc1ccc(-c2ccc3ncnc(Nc4ccc(OCc5ccccc5)cc4)c3c2)o1`: the inhibition is 2%.

Regarding `CCOc1ccc2c(-c3ccnc(Nc4cc(OC)cc(C(F)(F)F)c4)n3)cnn2n1`, the inhibition turned out to be 0.45%.

Take `Cc1cc(O)cc(C)c1/C=C/c1cncc(C(=O)OC(C)(C)C)c1`: the inhibition turned out to be 1.34%.

Turning to `O=C1Nc2ccccc2/C1=C1\CCc2cc(O)ccc21`, the inhibition amounted to 1.29%.

`CCS(=O)(=O)c1ccc(OC)c(Nc2ncc(-c3cccc(F)c3)o2)c1`: the inhibition was 8.05%.

With `COc1cccc(Nc2nccc(-c3cnn4ncccc34)n2)c1`, the inhibition is -0.03%.

As to `Nc1ncnc2occ(-c3ccc(NC(=O)Nc4cc(C(F)(F)F)ccc4F)cc3)c12`, the inhibition is 1.58% and 0.37%.

Turning to `O=C(Nc1n[nH]c2nnc(-c3cccnc3)cc12)C1CC1`, the inhibition stood at 5.03%.

On to `O=C(O[C@H]1CN[C@H](C#Cc2cc3ncnc(Nc4ccc5c(cnn5Cc5ccccc5)c4)c3s2)C1)N1CCOCC1`, for which the inhibition came out at 0.11%.

As for `COc1cc(N2CCN(C(C)C)CC2)ccc1Nc1nc(Nc2cccc3ncccc23)c2cc[nH]c2n1`, the inhibition was found to be 0.55%.

On to `CS(=O)(=O)CCNCc1ccoc1-c1ccc2ncnc(Nc3ccc(OCc4ccccc4)cc3)c2c1`, for which the inhibition was found to be 2.03%.

With `CCN1CCC(C(=O)Nc2n[nH]c3nnc(-c4cccc(F)c4F)cc23)CC1`, the inhibition was 2.44%.

As to `COc1ccc(-c2nn3ncccc3c2-c2ccnc(Nc3ccc(F)c(F)c3)n2)cc1`, the inhibition was found to be 2.01%.

As for `CCS(=O)(=O)c1ccc(OC)c(Nc2ncc(-c3cccc(C(C)=O)c3)o2)c1`, the inhibition stood at 1.05%.

`c1cnn2ncc(-c3ccnc(NCCCN4CCOCC4)n3)c2c1`: the inhibition came to 1.68%.

Turning to `CN(C)CCNC(=O)Nc1ccc(N(C)c2ccnc(Nc3ccc(CS(C)(=O)=O)cc3)n2)cc1`, the inhibition is 1.13%.

In the case of `CCn1c(-c2nonc2N)nc2cncc(C(=O)NCCNC)c21`, the inhibition was 26.2%.

On to `COc1cc(N2CCN(C(C)C)CC2)ccc1Nc1nc(Nc2cccc(F)c2C(=O)O)c2cc[nH]c2n1`, for which the inhibition amounted to 2.08%.

Take `COC(=O)Nc1nc2cc(Oc3ccc(NC(=O)Nc4ccccc4)cc3)ccc2[nH]1`: the inhibition is 0.78%.

Consider `NC(=O)c1ccc2c(-c3ccnc(NCCCO)n3)c(-c3ccc(F)cc3)nn2c1`, for which the inhibition was 2.17%.

For the molecule `CS(=O)(=O)Nc1ccc(-c2ccc3c(NC(=O)C4CC4)n[nH]c3c2)cc1`, the inhibition amounted to 0.93%.

As for `COC(=O)Nc1nc2ccc(Oc3ccc(NC(=O)Nc4cc(C(F)(F)F)ccc4F)cc3)cc2s1`, the inhibition is -0.4%.

As for `COc1ccccc1-c1cc(/C=C2\C(=O)Nc3ncc(Br)cc32)cc(Br)c1O`, the inhibition stood at 0.61%.

As to `Cc1nnc(-c2cccc(-c3ccc(C(=O)NCC4CC4)cc3)c2)o1`, the inhibition is 1.48%.

A further assay addresses G protein-coupled receptor kinase 6 (Homo sapiens) (UniProt P43250). The note with it: at 0.1 µM.
With `Nc1nonc1-c1nc2cnccc2n1C1CC1`, the inhibition is 0.65% and 3.64%.

On to `NS(=O)(=O)c1cccc(N/C=C2\C(=O)Nc3ccccc32)c1`, for which the inhibition amounted to 3.98%.

Regarding `CC1=C(C(=O)Nc2ccc3[nH]ncc3c2)C(c2ccc(F)cc2)N=C(c2ccc(C(F)(F)F)nc2)N1` (stereo unspecified), the inhibition came to 3.1%.

Turning to `CNC(=O)c1cncc(/C=C/c2ccccc2C)c1`, the inhibition was 3.92%.

Turning to `CN1CCC(C(=O)Nc2n[nH]c3nc(-c4ccc(O)cc4)c(Br)cc23)CC1`, the inhibition is 8.47% and 0.32%.

In the case of `Cc1cc(O)cc(C)c1/C=C/c1cncc(C(N)=O)c1`, the inhibition was determined as 2.81%.

Take `CS(=O)(=O)Nc1ccc(-c2cc(-c3ccccc3)cc(C(N)=O)c2N)cc1`: the inhibition is 1.1%.

For the molecule `CS(=O)(=O)CCNCc1ccc(-c2ccc3ncnc(Nc4ccc(OCc5ccccc5)cc4)c3c2)o1`, the inhibition is 3.01%.

On to `CCOc1ccc2c(-c3ccnc(Nc4cc(OC)cc(C(F)(F)F)c4)n3)cnn2n1`, for which the inhibition was 2.38%.

Consider `Cc1cc(O)cc(C)c1/C=C/c1cncc(C(=O)OC(C)(C)C)c1`, for which the inhibition was found to be 2.27%.

On to `O=C1Nc2ccccc2/C1=C1\CCc2cc(O)ccc21`, for which the inhibition is 2.32%.

For `CCS(=O)(=O)c1ccc(OC)c(Nc2ncc(-c3cccc(F)c3)o2)c1`, the inhibition was found to be 4.17%.

With `COc1cccc(Nc2nccc(-c3cnn4ncccc34)n2)c1`, the inhibition is 4.14%.

Take `Nc1ncnc2occ(-c3ccc(NC(=O)Nc4cc(C(F)(F)F)ccc4F)cc3)c12`: the inhibition was 0.64% and -1.58%.

On to `O=C(Nc1n[nH]c2nnc(-c3cccnc3)cc12)C1CC1`, for which the inhibition came to 3.53%.

For the molecule `O=C(O[C@H]1CN[C@H](C#Cc2cc3ncnc(Nc4ccc5c(cnn5Cc5ccccc5)c4)c3s2)C1)N1CCOCC1`, the inhibition was -0.66%.

Regarding `COc1cc(N2CCN(C(C)C)CC2)ccc1Nc1nc(Nc2cccc3ncccc23)c2cc[nH]c2n1`, the inhibition was -0.14%.

For `CS(=O)(=O)CCNCc1ccoc1-c1ccc2ncnc(Nc3ccc(OCc4ccccc4)cc3)c2c1`, the inhibition worked out at 0.69%.

As to `CCN1CCC(C(=O)Nc2n[nH]c3nnc(-c4cccc(F)c4F)cc23)CC1`, the inhibition is -2.23%.

`COc1ccc(-c2nn3ncccc3c2-c2ccnc(Nc3ccc(F)c(F)c3)n2)cc1`: the inhibition came to 7.85%.

With `CCS(=O)(=O)c1ccc(OC)c(Nc2ncc(-c3cccc(C(C)=O)c3)o2)c1`, the inhibition was 3.78%.

Regarding `c1cnn2ncc(-c3ccnc(NCCCN4CCOCC4)n3)c2c1`, the inhibition worked out at 4.92%.

Consider `CN(C)CCNC(=O)Nc1ccc(N(C)c2ccnc(Nc3ccc(CS(C)(=O)=O)cc3)n2)cc1`, for which the inhibition is 2.73%.

In the case of `CCn1c(-c2nonc2N)nc2cncc(C(=O)NCCNC)c21`, the inhibition is -0.59%.

In the case of `COc1cc(N2CCN(C(C)C)CC2)ccc1Nc1nc(Nc2cccc(F)c2C(=O)O)c2cc[nH]c2n1`, the inhibition is 6.59%.

In the case of `COC(=O)Nc1nc2cc(Oc3ccc(NC(=O)Nc4ccccc4)cc3)ccc2[nH]1`, the inhibition came out at 3.76%.

With `NC(=O)c1ccc2c(-c3ccnc(NCCCO)n3)c(-c3ccc(F)cc3)nn2c1`, the inhibition was determined as 0.86%.

On to `CS(=O)(=O)Nc1ccc(-c2ccc3c(NC(=O)C4CC4)n[nH]c3c2)cc1`, for which the inhibition came out at 2.24%.

As to `COC(=O)Nc1nc2ccc(Oc3ccc(NC(=O)Nc4cc(C(F)(F)F)ccc4F)cc3)cc2s1`, the inhibition is -1.28%.

Take `COc1ccccc1-c1cc(/C=C2\C(=O)Nc3ncc(Br)cc32)cc(Br)c1O`: the inhibition turned out to be 5.35%.

`Cc1nnc(-c2cccc(-c3ccc(C(=O)NCC4CC4)cc3)c2)o1`: the inhibition turned out to be 3.35%.
